# Screens from PubChem.
# In the library only some 27% were active in any assay of this set; here they are far more common.
# CYP2C19 inhib – blocks human cytochrome P450 2C19 | inhibition, % at 5 µM | AID 778 | hit rate 21% among 96,000 | P33261 | CYP2C19 Supersomes, luciferin-H EGE luminescence, 30 min;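 active = CYP2C19 inhibition above a set limit at 5 µM in the primary screen, cut at about 50% in these data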;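 note: plate controls were negative control wells for no effect and 2.5 mM tranylcypromine positive control for full effect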
# sEH activator – activators of human soluble epoxide hydrolase. P34913. purified human sEH enzymatic activity, activator screen. activation, % at 2 µM. hit rate 0.04% among 91,000. AID 717; in the data active = activation above about 37%
# CYP2C9 act – CYP2C9 (human) activation. AID 1024. hit rate 1.4% among 96,000. recombinant CYP2C9, luciferin-H conversion, luminescence; hits give high values; factor 1 = untreated enzyme, 0 = blocked. activation factor at 5 µM. P11712;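 active = activation factor of 2 or more for CYP2C9 at a 5 µM dose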;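 note: 0 = sulfaphenazole-blocked wells and 1 = vehicle-only wells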
# sEH inhibitor – blocks human soluble epoxide hydrolase activity; P34913; recombinant human sEH enzymatic activity assay; inhibition, % at 2 µM; hit rate 0.34% among 91,000; AID 707; in the data active = inhibition above about 80%
# CYP2C19 activ – cytochrome P450 2C19 (human) activation; P33261; recombinant CYP2C19, luciferin-H EGE luminescence; hits give high values; 0 = fully inhibited enzyme, 1 = untreated enzyme; activation factor at 5 µM; 96,000 tested, under 10 active; AID 1025;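 active = activation factor of at least 2 at 5 µM in the primary screen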;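 note: 0 = wells with 2.5 mM tranylcypromine and 1 = vehicle-only wells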
# CYP2C9 inh – human CYP2C9 inhibition; P11712; CYP2C9 Supersomes, luciferin-H conversion, luminescence; inhibition, % at 5 µM; hit rate 20% among 96,000;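 active = blocking of liver enzyme CYP2C9 beyond about 50% at 5 µM, limit read from the data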
# Starred values were filed as active, the others as inactive; · = no result given.
SMILES,CYP2C19 inhib,sEH activator,CYP2C9 act,sEH inhibitor,CYP2C19 activ,CYP2C9 inh
CCN1CCN(c2c(Cl)cccc2NC(=O)c2ccc3c(c2)OCCO3)CC1,12.5,-6.0,0.7,9.5,0.9,29.3
CCCOC(=O)C1=C(C)NC2=C(C(=O)CCC2)C1c1ccc(N(C)C)cc1 (configuration not stated),22.2,-1.0,0.4,0.9,0.8,56.0*
O=C(c1ccccc1S(=O)(=O)NCC(O)COc1ccc([N+](=O)[O-])cc1)N1CCCCC1 (configuration not stated),10.7,·,0.9,·,0.9,9.9
CCOc1ccc(OCC)c(-c2c(=O)n(OCc3ccccc3C(=O)OC)c3ccccc3[n+]2[O-])c1,37.1,-0.4,0.6,2.4,0.6,37.9
CC1(C)Cc2c(c(N3CCOCC3)nc3sc4c(N5CCOCC5)nnnc4c23)CS1,19.5,4.9,0.2,-2.1,0.8,77.9*
O=C(Cc1ccccc1)NCCn1ccc2ccccc21,75.7*,·,0.7,·,0.2,34.5
Cc1ccc(S(=O)(=O)N(C)CC(O)Cn2c3ccccc3c3ccccc32)cc1 (configuration not stated),44.5,4.0,0.1,-0.4,0.6,87.5*
O=C(O)CCN1/C(=C/C=Nc2ccccc2)Oc2ccccc21,0.8,·,1,·,1,-3.8
Cc1cc(C)cc(N2C(=O)CC(n3nc(C)cc3C)C2=O)c1 (configuration not stated),38.9,20.1,0.9,-16.5,0.6,11.7
O=C1C(O)CC2c3ccccc3CC3(CCCC3)N12 (configuration not stated),1.9,19.8,0.8,-22.9,1,16.3
COc1ccc(C2C(C(=O)c3sc(C)nc3C)=C(O)C(=O)N2CCN(C)C)cc1 (configuration not stated),-5.5,-9.8,1.1,13.1,1.1,-7.5
Cc1ccc(CCNC(=O)C2CCCN(S(=O)(=O)c3c(C)noc3/C=C/N(C)C)C2)cc1 (configuration not stated),39.0,-58.2,0.3,59.7,0.6,69.0*
CCN(CC)S(=O)(=O)c1ccc(OC)nc1,31.9,12.0,0.8,-10.6,0.7,23.8
CCCCCCCCOC(=O)CCn1[nH]c(=O)c2ccccc2c1=O,61.2*,-11.6,0.3,14.7,0.4,66.0*
Cc1ccc(S(=O)(=O)N2CCCC2C(=O)Nc2ccc(O)cc2)cc1 (configuration not stated),8.6,·,1.5,·,0.9,-45.1
Cn1c(=O)c2c(nc(SCC(=O)N3CCc4ccccc43)n2Cc2ccc(F)cc2)n(C)c1=O,·,-5.9,·,10.4,·,·
O=C(CSc1c[nH]c2ccccc12)NCc1ccc2c(c1)OCO2,100.4*,·,0,·,0,95.5*
Cc1noc(/C=C/N(C)C)c1S(=O)(=O)N1CCCC(C(=O)NCc2cccs2)C1 (configuration not stated),30.4,-19.3,0.3,22.1,0.7,67.9*
CCc1c(C)c(C#N)c2nc3ccccc3n2c1N1CCN(c2cc(C)ccn2)CC1,21.7,-7.8,0.3,9.5,0.8,67.4*
Cc1ccc(/C=N/N2C(=S)SC(C)(C)C2N(O)C(=O)Nc2ccc([N+](=O)[O-])cc2)cc1 (configuration not stated),23.3,-6.8,0.7,10.1,0.8,30.4
O=C(Oc1ccc2ccccc2c1)c1ccccc1,-2.6,3.0,0.9,-6.7,1,13.7
CCOc1ccc(N(CC(=O)Nc2cccc(F)c2)S(=O)(=O)c2c(C)noc2C)cc1,13.4,-28.4,0.7,30.0,0.9,28.1
Cc1ccc(S(=O)(=O)Cn2nnnc2CN2CCCC3(CCCCC3)C2)cc1,93.2*,-3.2,0.2,3.6,0.1,83.0*
CCOC(=O)Cc1csc(NC(=S)NC(=O)c2ccccc2C)n1,5.3,-6.8,0.5,9.3,0.9,49.2
COC(=O)C(Cc1cnc(Cl)s1)(C(=O)OC)c1ccc([N+](=O)[O-])cc1[N+](=O)[O-],79.2*,-6.6,0.3,6.6,0.2,67.2*
COCCOC(=O)C1=C(C)NC2=C(C(=O)CC(C)(C)C2)C1c1cc2c(cc1Br)OCO2 (configuration not stated),94.2*,·,0.2,·,0.1,81.1*
CCn1cnc2scc(-c3ccccc3)c2c1=O,7.3,4.6,1,-0.3,0.9,-3.3
